# Assay outcomes: PubChem, The Scripps Research Institute Molecular Screening Center
# A selection: hits, their analogues and other compounds. The true share with any hit is near 3.4%.
# FBW7 activator = FBW7 E3 ligase activators, primary screen, biochemical, AlphaScreen, human. F-box/WD repeat-containing protein 7 (Homo sapiens), Q969H0. normalized activity (activation), % at 26.1 µM. actives 0.13% (n = 650,000). AlphaScreen FBW7–phospho-cyclin E peptide binding, activator screen; in the data active means normalized activity above about 1.9%;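 further: purified mutant Fbw7 with reduced substrate affinity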
# GPR151 ag = activators of human GPR151, primary screen, cell-based, PathHunter beta-arrestin, luminescence; G-protein coupled receptor 151 (Homo sapiens), Q8TDV0; PathHunter beta-arrestin GPR151 cells; activation, % at 11.2 µM; actives 1% (n = 650,000); AID 1508602, 2020; in the data active means activation above about 4.9%
# MITF inh = MITF inhibitors, primary screen, biochemical, AlphaScreen, human; AlphaScreen MITF homodimerization, bead proximity signal; inhibition, % at 2.6 µM; actives 0.91% (n = 650,000); AID 1259374, 2018; in the data active means inhibition above about 50%
# Target sequence (O75030 whole entry, looked up): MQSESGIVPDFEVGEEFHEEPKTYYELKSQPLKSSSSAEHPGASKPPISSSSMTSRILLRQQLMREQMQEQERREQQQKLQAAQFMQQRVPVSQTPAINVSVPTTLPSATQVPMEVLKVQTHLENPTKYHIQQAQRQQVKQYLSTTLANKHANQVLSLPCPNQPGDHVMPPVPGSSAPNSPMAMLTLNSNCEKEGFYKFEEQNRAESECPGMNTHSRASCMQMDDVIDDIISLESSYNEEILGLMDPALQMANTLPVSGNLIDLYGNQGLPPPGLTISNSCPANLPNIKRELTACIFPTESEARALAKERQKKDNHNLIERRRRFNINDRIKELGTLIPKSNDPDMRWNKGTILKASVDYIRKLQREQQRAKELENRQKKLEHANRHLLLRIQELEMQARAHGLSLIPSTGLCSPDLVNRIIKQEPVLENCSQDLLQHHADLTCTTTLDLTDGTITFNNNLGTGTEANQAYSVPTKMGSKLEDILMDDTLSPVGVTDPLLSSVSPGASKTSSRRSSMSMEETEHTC
# TEAD-YAP inh = TEAD-YAP interaction inhibition, primary screen, TEAD-YAP interaction inhibitor project, luminescence, HEK-TIYL cells. TEAD-Gal4/YAP UAS-luciferase luminescence. inhibition, % at 9.12 µM. actives 1.4% (n = 640,000). AID 1259422, 2018; in the data active means inhibition above about 32%
# A number is an active result; 0 = inactive.
SMILES,FBW7 activator,GPR151 ag,MITF inh,TEAD-YAP inh
Cc1nc(N2CCCCC2C)c2c(C)c(C(=O)Nc3ccc(C)c(F)c3)sc2n1 (configuration not stated),0,0,0,0
COc1cccc(CN(C)C(=O)c2cc3ccc(-c4cn[nH]c4)nc3[nH]2)c1,0,0,0,0
CC1CCCN(c2csc3ccccc3c2=O)C1 (configuration not stated),1.9,0,0,0
CC(=O)Oc1ccc2c(c1)O/C(=C\c1sccc1C)C2=O,0,0,0,88
COc1ccc(OC)c(CC(=O)N2CCc3nc(N4CCCCC4)[nH]c(=O)c3C2)c1,0,0,0,50
CCOCCOC(=O)c1[nH]c2c(c1C)C(=O)CC(c1cc(OC)c(OC)c(OC)c1)C2 (configuration not stated),0,0,0,42
CCn1c(=O)n(CC(=O)N(C)C2CCCCC2)c2cccnc21,0,0,0,0
COc1ccc(-c2ccc3cnc(Nc4ccc(-n5cnc(N6CCOCC6)n5)cc4)nc3c2)cn1,0,0,0,0
Nc1nonc1N=NN(Cc1ccc(Cl)cc1Cl)c1nonc1N,0,0,73,0
C=CCN1C(=O)NC(=O)/C(=C/C=C/c2ccco2)C1=O,0,0,0,0
Nc1ccc2oc(-c3ccc(O)c(Br)c3)nc2c1,0,0,0,59
N#C/C(C(N)=O)=C1\Oc2c(cc(O)cc2-c2ccccc2)S1,0,0,0,36.7
CC(C)N(CCNc1cc(NC2CCC(O)CC2)ncn1)C(C)C (configuration not stated),0,0,0,0
Cc1nn(S(C)(=O)=O)c(C)c1S(=O)(=O)N1CCCC(C)C1 (configuration not stated),0,0,0,0
Cc1cc2nccc(NC(=O)c3c(F)cccc3F)n2n1,0,0,0,0
OCC#CCSc1ncnn1-c1ccccc1,7.2,0,0,0
Cc1sc2ncnc(NCC3COc4ccccc4O3)c2c1C (configuration not stated),0,0,0,48
Cc1ccc(N=Cc2cccc(O)c2O)cc1F,0,0,0,0
CC(C)C(=O)OCCN1C(=O)c2cccc3c(N4CCCCC4)ccc(c23)C1=O,0,0,0,0
Cc1cc(C2C(C#N)=C(N)N(c3cc([N+](=O)[O-])ccc3C)C3=C2C(=O)CCC3)c(C)s1 (configuration not stated),0,0,0,0
O=C(NCc1cccs1)C1CCN(C(=O)Nc2ccc(Cl)cc2)CC1,2.4,0,0,0
COc1ccccc1NC(=O)Cc1noc(CSc2nnc(-c3ccccc3)o2)n1,4.5,0,0,0
CC1=C(C(=O)OCc2ccccc2)C(c2cn(-c3ccccc3)nc2-c2ccc(F)cc2)C(C(=O)OCc2ccccc2)=C(C)N1,1.9,0,0,0
CCSCCOC(=O)C1=C(C)NC2=C(C(=O)CCC2)C1c1cccc(Oc2ccccc2)c1 (configuration not stated),0,0,0,0
CCC(=O)C(C#N)c1nnc(-c2ccccc2)s1 (configuration not stated),0,0,0,37
SMILES,FBW7 activator,GPR151 ag,MITF inh,TEAD-YAP inh
CC(=O)Nc1ccc(Nc2nc3ccccc3n3nnnc23)cc1,0,0,0,37.7
N#Cc1cc2cc3c(cc2nc1SCC(=O)NCc1ccccc1)OCCO3,0,0,0,36.2
CN1CCN(c2ccc(-c3nc(NCCCN4CCCC4=O)c4ncn(-c5ccsc5)c4n3)cc2)CC1,0,0,0,35
O=Cc1c(NC(=O)Cc2ccccc2)sc2c1CCCC2,2.0,0,0,0
CCOC(=O)c1cc2scc3c2n1CCC3=O,0,0,0,0
CCOC(=O)CNC(=O)CNC(=O)Cn1cnc2sc(C)c(C)c2c1=O,0,0,0,0
CCOc1ccccc1N1CCN(C(=O)c2ccc(Cl)cc2[N+](=O)[O-])CC1,0,0,0,0
COC(=O)C/C=N/N=C1/NC(=O)/C(=C/C(=O)O)S1,0,0,57,0
O=C(CN1C(=O)c2cccc([N+](=O)[O-])c2C1=O)OCC(=O)c1ccc(F)cc1,0,0,0,0
COC(=O)c1cccc(NC(=O)COc2cc(C)ccc2C(C)(C)C)c1,0,0,0,0
O=C(N/N=C/c1cc(Br)ccc1O)c1ccc(O)cc1O,0,0,0,72
CC[C@]1(O)CC2CN(CCc3c([nH]c4ccccc34)[C@@](C(=O)OC)(c3cc4c(cc3OC)N(C)[C@H]3[C@@](O)(C(=O)OC)[C@H](OC(C)=O)[C@]5(CC)C=CCN6CC[C@]43[C@@H]65)C2)C1 (some centres not stated),0,0,0,59
CC(=O)NC(c1ccc(C(C)C)cc1)c1ccc2cccnc2c1O (configuration not stated),0,0,0,83
COc1ccccc1NC1=C/C(=N/S(=O)(=O)c2ccccc2)c2ccccc2C1=O,0,0,71,48
COc1ccccc1CN1CCN(C2CCC(=O)N(Cc3ccc(F)cc3F)CC2)CC1 (configuration not stated),0,0,0,0
CCCOc1ccc2oc(=O)c3c(c2c1)CCCN3C(=O)CN1CCN(C)CC1,0,0,0,0
Cc1cc(C)c2oc(-c3ccc(N)cc3O)nc2c1,0,0,0,36.8
N#CC1=C(N)Oc2cc3ccccc3cc2C1c1ccc(F)cc1 (configuration not stated),0,0,0,47
Cc1ccc(/C=C2\SC(=S)N(CCCC(=O)O)C2=O)o1,0,0,0,53
NC(=S)c1ccc(NC(=O)c2ccco2)cc1,0,0,0,0
Cc1ccc(-c2cnc3ccc(NCc4ccc5c(c4)OCO5)nn23)cc1,0,0,0,48
Oc1ccc(CNc2ccc(Cl)cn2)c2cccnc12,0,0,0,54.1
COc1ccc(S(=O)(=O)Nc2cc(OC)ccc2OC)cc1,0,0,0,61
O=S(=O)(NCC1CCCO1)c1ccc(Oc2ccc(S(=O)(=O)NCC3CCCO3)cc2)cc1 (configuration not stated),0,0,0,59
CCn1nc(C)c(CNC(=O)c2ccc(OC3CCN(Cc4ccccn4)CC3)cc2)c1C,0,0,0,52.5
SMILES,FBW7 activator,GPR151 ag,MITF inh,TEAD-YAP inh
Cc1nnc(SCC(=O)Nc2ccc(Cl)c([N+](=O)[O-])c2)s1,0,0,0,0
CCCCC(=O)Nc1c2c(nc3c1CCC3)CCCC2,0,0,0,0
CN1CCN(CCOCCOc2ccccc2Br)CC1,0,0,0,0
O=C(NCCc1ccccc1)c1ccccc1Cl,0,0,0,33
COc1ccc(-c2csc(Nc3ccccc3Cl)n2)cc1,0,0,0,0
c1ccc(Cc2nc(Nc3ccc4c(c3)OCCO4)c3c4c(sc3n2)CCCC4)cc1,0,0,0,0
CCC(C)NP1(=O)C=C(c2ccccc2)SC(c2ccccc2)=C1 (configuration not stated),0,0,0,0
CCCC(=O)Nc1cc(C)c(NC(=O)c2cc(OC)c(OC)c(OC)c2)cn1,0,0,0,0
c1ccc2c(NCCc3cnc[nH]3)c3ccccc3nc2c1,0,0,0,77
CCCCC[n+]1c(/C=C2\Sc3ccccc3N2CC)ccc2ccccc21,0,0,0,83
O=c1c2ccccc2c(/C=N/c2ccccn2)c(O)n1-c1ccccn1,0,0,0,0
Cc1nc2ccccc2n1CC(O)COc1ccc(C(C)(C)C)cc1 (configuration not stated),0,0,0,47
